High-throughput results as filed in PubChem.
HSD17B inh: HSD17B dehydrogenase inhibition | recombinant HSD17B10, NADH fluorescence kinetic | 7.6% of 75,000 active | Potency, µM (series often up to 57.1 µM), hits mostly inhibitors | AID 893;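 further: the protocol describes HADH2 (HSD17B10) and not the HSD17B4 of the title; nearly all actives have a fitted effect of over 70% in size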
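20 nM HADH2, pH 9.0 Tris/Tween; cpd preinc 15 min RT; start w/ 1 mM NAD+ + 90 uM b-hydroxybutyryl-CoA; kinetic fluor ex360/em450 q30s x 4 min; delta last-first.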
CRE Fsk mod: alters forskolin-stimulated CRE reporter signaling in CHO cells. CHO CRE-bla reporter (cAMP response element driving beta-lactamase), forskolin EC10, beta-lactamase ratio. Potency, µM (doses to about 38.2 µM), actives largely listed as activators. AID 662. 2.5% of 71,000 active; active means well fitted activation curve with a large enough effect in the signal ratio, with a control signal flat, not every such curve was filed as active; inconclusive means small, poorly fitted or top-dose-only effect, or effect the other way, or a change in a side signal; the % refers to the signal ratio
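qHTS titration format; CRE-bla CHO reporter; stimulus EC10 NKH 477, a water-soluble forskolin. Read: CCF4 460/530 nm ratio. Potency expressed as AC50 for activators or inhibitors.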
AID923: qHTS Assay for Allosteric/Competitive Inhibitors of Caspase-1: Spectroscopic Profiling in AFC Spectral Region. 1.1% of 75,000 active. compound fluorescence, AFC spectral region (405/520 nm). Potency, µM (titrated, usually from 57.5 µM), actives largely listed as activators. AID 923, 2007
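Baseline compound fluorescence (AFC region, 405 nm ex/520 nm em) taken from the intercept of kinetic reads with 50 nM caspase-1 and 5 uM Ac-WEHD-AFC; normalized to an on-plate AFC standard curve; compounds titrated up to 57 uM.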
A350 fluor: compounds fluorescent in Alexa 350 spectral region | Compound autofluorescence, 340/450 nm, Alexa 350 dye-equivalents; stronger effect = higher value | max dye-equivalent concentration, M | 11% of 59,000 active; in the data active means max dye-equivalent concentration above about 10 nM; inconclusive means mostly about 1.1 nM to 9.6 nM
4MU fluor: 4-MU region autofluorescence; compound autofluorescence, 340/450 nm, 4-MU equivalents; stronger effect = higher value; max dye-equivalent concentration, M; 11% of 59,000 active; in the data active means max dye-equivalent concentration above about 10 nM; inconclusive means mostly about 1.1 nM to 9.6 nM
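Compounds in 100 mM Tris, pH 8.0, sat 15 min at room temperature before fluorescence was read at 340 nm excitation/450 nm emission; a per-plate six-point 4-MU standard curve converted signals to dye-equivalent concentration at each compound concentration.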
HADH2 inhib: blocks human hydroxyacyl-CoA dehydrogenase type II; 3.4% of 73,000 active; AID 886; Potency, µM (doses to about 57.1 µM), usual class: inhibitors; Q99714; recombinant HADH2, NADH fluorescence, beta-hydroxybutyryl-CoA; further: nearly all actives have a fitted effect of over 60% in size
Target sequence (Q99714 whole entry, looked up, one chain of several): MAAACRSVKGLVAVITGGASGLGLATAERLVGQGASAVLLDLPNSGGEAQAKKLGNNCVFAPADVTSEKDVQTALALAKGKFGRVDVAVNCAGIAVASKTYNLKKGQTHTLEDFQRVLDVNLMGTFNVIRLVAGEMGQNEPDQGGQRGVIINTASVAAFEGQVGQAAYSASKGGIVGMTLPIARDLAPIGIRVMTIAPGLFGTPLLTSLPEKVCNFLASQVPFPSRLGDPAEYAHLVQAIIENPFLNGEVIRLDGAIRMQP
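NADH fluorescence (ex 360/em 450 nm) read every 30 s for 4 min; activity taken as last-minus-first time point difference. Enzyme 20 nM, NAD+ 1 mM, beta-hydroxybutyryl-CoA 90 uM, pH 9.0 Tris buffer.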
CHO via 24h: cytotoxicity in CRE-bla CHO cells at 24 h; shares compounds with CRE Fsk mod; CRE-bla CHO viability, ATP luminescence, 24 h; activity, negative = viability loss, % at 46.1 µM; 120 tested, under 10 active; AID 905
CHO tox 40h: cytotoxicity in CRE-bla CHO cells at 40 h | shares compounds with CRE Fsk mod | CRE-bla CHO viability, ATP luminescence, 40 h | Potency, µM, hits mostly inhibitors | 120 tested, under 10 active | AID 906
CRE-luc potent: confirmation of CRE signaling potentiators in HEK293 CREB reporter cells; shares compounds with CRE Fsk mod; HEK293 CRE-luc2P, NKH477 EC10 potentiation, luminescence, 4 h; Potency, µM (top dose mostly 38.3 µM), most hits filed as activators; 80% of 120 active
Hits are given with their value; n = inactive; u = inconclusive; x = not tested or not shown; [ ] = another dose, or the depositor's remark. Sampled rows, rich in hits. Any-hit rate of the full collection: about 14%. Unless noted, the call rests on the fitted dose curve; in most records, active means well fitted curve in the direction sought with a large enough effect; inconclusive means small, poorly fitted or top-dose-only effect, or another doubt; inactive means no such curve, though single readings can be large; an effect the other way counts as inactive or inconclusive.

SMILES	HSD17B inh	CRE Fsk mod	AID923	A350 fluor	4MU fluor	HADH2 inhib	CHO via 24h	CHO tox 40h	CRE-luc potent
COc1ccc(Cc2nc(-c3ccc(Br)o3)no2)cc1OC	n	u	n	x	x	n	x	x	x
COc1ccc(Cc2nn3c(-c4ccccc4Br)nnc3s2)cc1	n	n	n	n	n	n	x	x	x
CCOC(=O)c1ccc(CC(=O)c2oc3cc(O)ccc3c2C)o1	31.6µM	u	n	5.65e-08M	3.91e-08M	u	x	x	x
CC[C@]1(O)C[C@@H]2CN(CCc3c([nH]c4ccccc34)[C@](C(=O)OC)(c3cc4c(cc3OC)N(C=O)[C@H]3[C@@](O)(C(=O)OC)[C@H](C(=O)OC)[C@@]5(CC)C=CCN6CC[C@]43[C@H]65)C2)C1	n	0.5µM	n	x	x	n	n	u	n
Cn1nc(-c2ccc(N3CCOCC3)c(NS(=O)(=O)c3ccccc3)c2)c2ccccc2c1=O	n	2µM	n	u	n	n	u	u	u
N=c1ccn2c(n1)O[C@@H]1[C@H](O)[C@H](CO)O[C@@H]12	n	x	n	x	x	x	x	x	x
COc1ccccc1N1CCN(C[C@@H](C(=O)NC(C)(C)C)c2ccccc2)CC1	u	u	n	x	x	n	x	x	x
O=c1[nH]c(SCc2ccc(F)cc2)nc2c1cnn2-c1ccc(F)cc1	n	4µM	n	x	x	n	x	x	x
Cc1ccc(C)c(N2CCN(S(=O)(=O)c3ccc4c(c3)OCCO4)CC2)c1	n	n	n	n	n	n	n	n	13µM
CCN(CC)c1nc2ccccc2n2cnnc12	n	13µM	n	n	n	n	n	u	13µM
N#CCSc1nc(Nc2ccc3c(c2)OCO3)c2ccccc2n1	n	u	n	1.92e-07M	1.33e-07M	n	x	x	x
Cc1cc(CN2CCCCC2)c(O)c(CN2CCCCC2)c1	n[11.4 µM]	n[7.6 µM]	n[11.5 µM]	n	n	n[11.4 µM]	x	x	x
COC(=O)CCCOc1ccc(Cl)cc1Cl	n	x	n	x	x	x	x	x	x
C=CC[C@@H]1C=C[C@H](O/N=C(\C)CCN2CCc3nc(CC)c(CC)cc3C2)[C@H](CO)O1	n[11.4 µM]	x	n[11.5 µM]	x	x	n[11.4 µM]	x	x	x
CC1(C)Cc2c(sc3nc(SCC#N)n(C4CCCCC4)c(=O)c23)CO1	x	x	x	n	n	x	n	n	0.63µM
COc1ccc(-c2noc(-c3ccc(Br)o3)n2)cc1OC	n	n	n	u	n	n	x	x	x
CCCN(CCC)c1nc2ccccc2n2c(C)nnc12	n	n	n	n	n	n	n	n	10µM
COC(=O)c1ccc(CCc2cc(O)ccc2O)cc1	0.79µM	n[7.6 µM]	n[11.5 µM]	n	n	1.3µM	x	x	x
COc1ccc(NC(=O)N2CCCC3(CCN(C(=O)c4cnccn4)CC3)C2)cc1	n	n	n	n	n	n	x	x	x
O=C(Nc1ccc(-c2cn3ccsc3n2)cc1)c1ccc(F)c(S(=O)(=O)N2CCOCC2)c1	n	1.6µM	n	u	u	n	u	n	2.8µM
COC(=O)c1ccc(CSc2nc3c(cnn3-c3ccc(C)c(C)c3)c(=O)[nH]2)o1	n	u	n	n	n	n	x	x	x
CCOC(=O)c1cnc(SCC(=O)NCc2cccs2)nc1N	n	n	n	n	n	n	x	x	x
COC(=O)N1CCC2(CCCN(C(=O)Nc3ccc(OC)cc3)C2)CC1	n	n	n	n	n	n	x	x	x
COc1cc(-c2c(C#N)c(=O)[nH]c3c2c(C)nn3-c2ccccc2)ccc1O	u	u	n	2.6e-08M	2.2e-08M	n	x	x	x
CC(C)N(C)C	n	n	n	x	x	n	x	x	x
